SMILES strings stand for the structures. Compounds without any hit were thinned out: in the full panel of roughly 83,000, 20% have a hit.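 Values shown are percent growth following 48 h exposure of cells in 96-well plates to a single concentration of compound; below 10 was considered active.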 Values without a mark were called inactive. Active and inactive are the calls of the source.

The assay deals with HL-60(TB) leukemia. Nature of the assay: NCI-60 one-dose screen, 48 h (100 = growth as untreated, 0 = no growth, -100 = all killed). Conditions: 10 µM unless noted.
As to `CCCCCC(=O)c1ccc(OCCCN2CCN(C(=O)OCC)CC2)cc1`, the growth was 72.4%.
To `CC(=O)OCC(=O)O[C@@H]1C[C@]2(C(C)C)O[C@@]1(C)[C@@H]1CC[C@@H](C)[C@H]1[C@@H]2OC(=O)/C=C/c1ccccc1` belongs 82.6%; to `COc1ccc2c(c1)nc(N)c1c3ccccc3cn21`, 67.1%.
To `Cc1ccc(CC(=O)O)c(C)c1` belongs 98%; to `Cc1nc2ccccc2c(/C=C/c2ccccc2)c1C(=O)/C=C/c1ccccc1`, 23.1%; to `CSc1nnc(C2=CC(=O)c3ccccc3C2=O)n1-c1ccccc1`, 4.64% (active).
Next, `CN(C)c1ccc(C(c2ccc(O)cc2)c2ccc(N(C)C)cc2)cc1`: 87.1%; `C/C(=C\CCc1ccoc1)CC/C=C(\C)CCCN1CCSCC1`: 73.9%.
As to `C=CCNCCC#N`, the growth is 109%.
To `CCOC(=O)CN(c1sc(C)c(C)c1C(=O)OCC)S(=O)(=O)c1ccc(C)cc1` belongs 94.2%; to `Cc1cc(C)n(C(=O)c2nn(-c3ccc(Cl)cc3)cc2O)n1`, 39.8%.
Next, `O=C1c2ccccc2C(=Cc2ccccc2)c2ccccc21`: -1.29% (active); `COc1cc(C2CC(=O)Nc3c2c(C)nn3-c2nc3ccccc3[nH]2)c(OC)c(OC)c1OC` (stereo unspecified): 21.5%.
For the compound `CCOc1ccc(C(CN2CCOCC2)C(C)=O)cc1OC` (stereo unspecified), the growth is 84.7%.
To `CC(=O)Nc1nc(C)c(C(=O)N/N=C/N2CCCCC2)s1` belongs 131%; to `CCCCCC(C)(O)C(C(=O)O)c1ccccc1` (stereo unspecified), 110%.
To `O=C1c2c(c3c4cccnc4[nH]c3c3ccc4ccccc4c23)C(=O)N1O` belongs 5.07% (active); to `O=C1NC(=O)c2c(CCCSc3nc4ccccc4c(=O)n3CCc3ccccc3)cccc21`, 111%; to `CCCCCCN(CCCCCC)CC(O)c1ccc2c3c(cccc13)CC2` (stereo unspecified), 64.6%.
For the compound `CN[C@@H]1C[C@H]2O[C@@](C)([C@@H]1OC)n1c3ccccc3c3c4c(c5c6ccccc6n2c5c31)C(=O)N[C@H]4O`, the growth is -40.8% (active).
To `O/N=C1\c2ccccc2-c2ccc(Br)cc21` belongs 109%; to `C#CCNC(=O)[C@H](Cc1ccccc1)NC(=O)[C@]12CC[C@@H](C(=C)C)[C@@H]1[C@H]1CC[C@@H]3[C@@]4(C)Cc5c([nH]c6ccccc56)C(C)(C)[C@@H]4CC[C@@]3(C)[C@]1(C)CC2`, 93.1%.
Next, `CCOP(=O)(CCN1CCN(CCCCCOc2cc3c(cc2OC)C(=O)N2CCC[C@H]2C=N3)CC1)OCC`: 10.9%; `COc1ccc(C(=O)CCC(=O)O)cc1`: 98.6%.
Next, `Cc1cc(Nc2ccc(F)cc2)nc(N2CCN(c3ccnc4cc(Cl)ccc34)CC2)n1`: 7.98% (active); `O=C(Cc1ccc(Nc2ccnc(C(F)(F)F)c2)cc1)N/N=C/c1ccccc1O`: 69.1%.

Source of the values: PubChem BioAssay (NCI).
